The nature of test [1]: BSK_LPS_PGE2: BioMAP Diversity Plus: LPS Assay for Prostaglandin E2 (PGE2) Biomarker Activity (AID 2283082).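 For AC50: secreted prostaglandin E2 measured by ELISA in LPS-stimulated co-culture.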 The settings on record: primary human HUVEC with PBMC; actives raise or lower the signal. Summed up: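 Primary human endothelial cells and blood mononuclear cells, co-cultured with LPS, receive test chemical; PGE2 ELISA follows at 24 h, with SRB-stained parallel cultures flagging cytotoxicity.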

Read-out in test [2]: Macrophage colony-stimulating factor (MCSF), CSF1 (gene 1435)
Nature of the test: BSK_LPS_MCSF: BioMAP Diversity Plus: LPS Assay for Macrophage colony-stimulating factor (MCSF) Biomarker Activity (AID 2283083). To be noted: primary human HUVEC with PBMC; actives raise or lower the signal. An outline of the steps: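 Bidirectional fitting against DMSO was applied to M-CSF levels read by ELISA at 24 h post-dose. The system pairs human umbilical vein endothelium with peripheral blood mononuclear cells; parallel SRB staining tracked cytotoxicity.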

Read-out in test [3]: Tissue Factor, F3 (gene 2152)
In words: BSK_LPS_TissueFactor: BioMAP Diversity Plus: LPS Assay for Tissue Factor Biomarker Activity (AID 2283084). To be noted: primary human HUVEC with PBMC; actives raise or lower the signal. Summed up: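 Compound was added to an endothelial cell/PBMC co-culture, and after 24 h tissue factor (CD142) was read by ELISA. Gain or loss of signal was fitted against a DMSO baseline, and parallel SRB staining (560 nm) tracked overt cytotoxicity.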

Read-out in test [4]: Tumor necrosis factor (Homo sapiens) (UniProt P01375)
Nature of the test: BSK_LPS_TNFa: BioMAP Diversity Plus: LPS Assay for Tumour Necrosis Factor alpha (TNFa) Biomarker Activity (AID 2283085).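 For AC50: TNFa protein level quantified by ELISA in the co-culture.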 The settings on record: primary human HUVEC with PBMC; actives raise or lower the signal. An outline of the steps: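 ELISA-based TNFa endpoint in a human endothelial–PBMC co-culture sampled 24 h post-exposure. Curves were fitted in both directions using DMSO as baseline of activity.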

Read-out in test [5]: Vascular cell adhesion molecule 1 (VCAM1), VCAM1 (gene 7412)
In words: BSK_LPS_VCAM1: BioMAP Diversity Plus: LPS Assay for Vascular cell adhesion molecule 1 (VCAM1) Biomarker Activity (AID 2283086). To be noted: primary human HUVEC with PBMC; actives raise or lower the signal. An outline of the steps: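 Measured by ELISA: VCAM-1 in LPS-activated HUVEC/PBMC co-cultures 24 h after treatment. Values reflect bidirectional fitting with DMSO as baseline.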

Read-out in a further test: CD38, CD38 (gene 952)
Nature of the test: BSK_SAg_CD38: BioMAP Diversity Plus: SAg Assay for CD38 Biomarker Activity (AID 2283087). To be noted: primary human HUVEC with PBMC; actives raise or lower the signal. An outline of the steps: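 Measures CD38 on a human endothelial/PBMC co-culture driven by SEB and TSST-1, 24 h after compound exposure, using ELISA with fluorescence detection; DMSO defines baseline for bidirectional curve fitting.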

Read-out in a further test: CD40, CD40 (gene 958)
Nature of the test: BSK_SAg_CD40: BioMAP Diversity Plus: SAg Assay for CD40 Biomarker Activity (AID 2283088). To be noted: primary human HUVEC with PBMC; actives raise or lower the signal. Summed up: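 CD40 is measured by fluorescence ELISA in an endothelial/PBMC primary human co-culture at 24 h post-dose. Fitting is bidirectional, DMSO baseline. Parallel SRB staining (560 nm) flags cytotoxicity.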

Read-out in another test: CD69, CD69 (gene 969)
Nature of the test: BSK_SAg_CD69: BioMAP Diversity Plus: SAg Assay for CD69 Biomarker Activity (AID 2283089).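 For AC50: cell surface CD69 protein quantified by ELISA with fluorescence detection.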 The settings on record: primary human HUVEC with PBMC; actives raise or lower the signal. An outline of the steps: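 Endothelial/PBMC co-culture; chemical added; 24 h incubation; CD69 ELISA with fluorescence detection; bidirectional fit vs DMSO.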

Read-out in test [6]: Monocyte Chemoattractant Protein-1 (MCP1), CCL2 (gene 6347)
Nature of the test: BSK_SAg_MCP1: BioMAP Diversity Plus: SAg Assay for Monocyte Chemoattractant Protein-1 (MCP1) Biomarker Activity (AID 2283090). The settings on record: primary human HUVEC with PBMC; actives raise or lower the signal. Summed up: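 Values derive from bidirectional fitting of ELISA-measured MCP1 against DMSO controls. Readings were taken 24 h after dosing human vascular endothelial cells co-cultured with peripheral blood mononuclear cells under superantigen stimulation.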

Read-out in test [7]: E-selectin (Homo sapiens) (UniProt P16581)
In words: BSK_SAg_Eselectin: BioMAP Diversity Plus: SAg Assay for Eselectin Biomarker Activity (AID 2283091). To be noted: primary human HUVEC with PBMC; actives raise or lower the signal. An outline of the steps:
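Cell-surface E-selectin is read by ELISA at 24 h in the SAg co-culture of HUVEC and PBMC. Curves are fitted in both directions relative to DMSO. Parallel SRB total-protein staining tracks overt toxicity.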

Read-out in test [8]: Monokine induced gamma interferon (MIG), CXCL9 (gene 4283)
In words: BSK_SAg_MIG: BioMAP Diversity Plus: SAg Assay for Monokine induced gamma interferon (MIG) Biomarker Activity (AID 2283092). To be noted: primary human HUVEC with PBMC; actives raise or lower the signal. Summed up: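 Measures CXCL9 protein by ELISA in a human vascular primary-cell co-culture (umbilical vein endothelium with PBMC) 24 h after chemical addition. Activity is scored up or down from the DMSO control.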

Test [9] can be described thus: BSK_SAg_PBMCCytotoxicity: PBMC Cytotoxicity Assessment in the BioMAP Diversity Plus: SAg Assay (AID 2283093).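 For AC50: PBMC superantigen activated with SEB plus TSST-1 one hour after compound addition.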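 Note: PBMC viability measured as Alamar Blue reduction fluorescence at 546/580 nm; fitted both ways against DMSO so a hit may be loss or gain of signal.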 The settings on record: primary human HUVEC with PBMC. Summed up:
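Alamar Blue reduction (6 h, 546/580 nm) reports PBMC cytotoxicity after 90 h superantigen activation (SEB, TSST-1; 20 ng/mL final each) with 1 h compound pre-treatment. Gain or loss of signal fitted versus DMSO.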

Read-out in test [10]: Interleukin-8 (IL8), CXCL8 (gene 3576)
In words: BSK_SAg_IL8: BioMAP Diversity Plus: SAg Assay for Interleukin-8 (IL8) Biomarker Activity (AID 2283094). The settings on record: primary human HUVEC with PBMC; actives raise or lower the signal. An outline of the steps: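 Primary human endothelial cells with PBMC, exposed 24 h; IL-8 determined by ELISA, analysed bidirectionally relative to DMSO.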

Test [11] can be described thus: BSK_SAg_SRB: Viability Assessment in the BioMAP Diversity Plus: SAg Assay (AID 2283096).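 Note: cells read one day after compound addition; hits may be either gain or loss of signal compared with DMSO.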 The settings on record: primary human HUVEC with PBMC. Summed up:
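This overt-cytotoxicity endpoint quantifies protein in human endothelial/PBMC co-cultures at 24 h using SRB absorbance (560 nm) after trichloroacetic acid fixation. Values reflect signal change from the DMSO negative control, fitted bidirectionally.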

The target in test [12] is human CYP2A6, CYP2A6 (gene 1548) (UniProt P11509). In words: NVS_ADME_hCYP2A6: NovaScreen (NVS) CYP450-related Enzyme Activity (ADME) Assay for human CYP2A6 (AID 2283099; active = hit-call score of the fitted dose curve at least 0.9, where 1 is the maximum). Summed up:
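Compounds screened at 10 uM (duplicate) and, if active, titrated to a 20 uM top concentration against insect-cell-expressed CYP2A6. Loss of fluorescent product signal after 0.5 h, relative to acetonitrile baseline, indicates inhibition.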

Test [13] addresses human CYP2B6, CYP2B6 (gene 1555) (UniProt P20813). Nature of the test: NVS_ADME_hCYP2B6: NovaScreen (NVS) CYP450-related Enzyme Activity (ADME) Assay for human CYP2B6 (AID 2283101; active = hit-call score of the fitted dose curve at least 0.9, where 1 is the maximum). An outline of the steps:
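Recombinant protein, specific fluorescent substrate, read at 1 h post-dosing. Primary: single 10 uM, duplicate; follow-up: concentration series. Activity = signal loss vs acetonitrile baseline, with positive and negative controls on every plate.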

Test [14] is described as follows: BSK_SAg_Proliferation: Cell Proliferation Assessment in the BioMAP Diversity Plus: SAg Assay (AID 2283095).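 Note: relative cell number as total protein by SRB absorbance in sub-confluent culture.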 The settings on record: primary human HUVEC with PBMC. An outline of the steps:
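A human primary co-culture of umbilical vein endothelium and blood mononuclear cells receives compound; relative cell number is quantified at 96 h by SRB staining and 560 nm absorbance, with DMSO-referenced bidirectional curve fitting.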

Test [15] concerns the target human CYP19A1, CYP19A1 (gene 1588) (UniProt P11511). In words: NVS_ADME_hCYP19A1: NovaScreen (NVS) CYP450-related Enzyme Activity (ADME) Assay for human CYP19A1 (AID 2283098; active = hit-call score of the fitted dose curve at least 0.9, where 1 is the maximum;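 note: potency for inhibitors seen as loss of fluorescent enzyme signal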). An outline of the steps:
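Compounds were first screened at 10 uM in duplicate against purified enzyme, with a fluorogenic substrate and fluorescence intensity detection after 0.5 h. Inhibition appears as reduced signal against acetonitrile control.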

Test [16] concerns the target human CYP1A2, CYP1A2 (gene 1544) (UniProt P05177). In words: NVS_ADME_hCYP1A2: NovaScreen (NVS) CYP450-related Enzyme Activity (ADME) Assay for human CYP1A2 (AID 2283102; active = hit-call score of the fitted dose curve at least 0.9, where 1 is the maximum). Summed up: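 Enzyme activity of insect-cell-expressed human CYP1A2 measured by fluorescence 0.5 h after compound addition, relative to acetonitrile. Compounds first tested in duplicate at 10 uM, actives followed up in concentration series.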

By AC50 is commonly meant the midpoint of the concentration-response curve, whichever way the signal moves.

Structures are written as SMILES. Results filed as inconclusive are left out. Calls of active or inactive are those of the source. Rule for the calls, unless noted: active = hit-call score of the fitted dose curve at least 0.9, where 1 is the maximum; inactive = score below 0.9.

Chain of Tumor necrosis factor (Homo sapiens) (P01375 whole entry, looked up): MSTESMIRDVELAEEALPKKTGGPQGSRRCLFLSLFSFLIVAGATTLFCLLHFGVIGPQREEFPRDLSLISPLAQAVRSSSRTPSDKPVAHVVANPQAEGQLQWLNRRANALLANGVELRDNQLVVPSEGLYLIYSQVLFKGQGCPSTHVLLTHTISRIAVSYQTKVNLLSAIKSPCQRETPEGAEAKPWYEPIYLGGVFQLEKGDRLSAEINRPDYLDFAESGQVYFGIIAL
Chain of E-selectin (Homo sapiens) (P16581 whole entry, looked up): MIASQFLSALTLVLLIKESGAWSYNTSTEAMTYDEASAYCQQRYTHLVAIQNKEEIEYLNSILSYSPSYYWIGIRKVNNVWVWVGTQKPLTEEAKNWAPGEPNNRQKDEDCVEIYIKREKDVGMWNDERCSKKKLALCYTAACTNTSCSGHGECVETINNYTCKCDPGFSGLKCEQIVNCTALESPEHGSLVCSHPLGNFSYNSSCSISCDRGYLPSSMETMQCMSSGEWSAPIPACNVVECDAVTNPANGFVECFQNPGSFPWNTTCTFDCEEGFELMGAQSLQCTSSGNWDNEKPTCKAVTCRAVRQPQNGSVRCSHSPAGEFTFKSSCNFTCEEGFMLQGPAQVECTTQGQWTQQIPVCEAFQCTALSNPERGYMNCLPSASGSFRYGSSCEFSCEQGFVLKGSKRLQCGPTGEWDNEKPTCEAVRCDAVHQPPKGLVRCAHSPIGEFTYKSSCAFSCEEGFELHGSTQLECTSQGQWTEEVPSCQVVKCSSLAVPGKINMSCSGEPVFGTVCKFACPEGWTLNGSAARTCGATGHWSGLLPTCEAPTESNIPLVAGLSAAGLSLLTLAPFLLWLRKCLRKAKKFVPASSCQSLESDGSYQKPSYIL
Chain of human CYP2A6, CYP2A6 (gene 1548) (P11509 whole entry, looked up): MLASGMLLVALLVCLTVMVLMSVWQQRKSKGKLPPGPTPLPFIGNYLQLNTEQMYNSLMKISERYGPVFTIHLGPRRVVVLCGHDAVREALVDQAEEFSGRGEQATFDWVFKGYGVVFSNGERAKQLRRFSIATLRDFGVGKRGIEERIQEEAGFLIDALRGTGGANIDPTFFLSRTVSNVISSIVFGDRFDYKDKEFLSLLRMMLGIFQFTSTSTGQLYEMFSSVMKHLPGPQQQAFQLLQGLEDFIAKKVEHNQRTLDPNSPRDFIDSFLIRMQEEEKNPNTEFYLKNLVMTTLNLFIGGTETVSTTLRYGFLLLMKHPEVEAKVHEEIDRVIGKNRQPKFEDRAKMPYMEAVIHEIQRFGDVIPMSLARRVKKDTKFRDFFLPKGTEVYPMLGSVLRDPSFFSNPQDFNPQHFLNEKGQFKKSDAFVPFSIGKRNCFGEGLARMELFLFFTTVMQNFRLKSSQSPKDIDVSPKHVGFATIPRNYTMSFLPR
Chain of human CYP2B6, CYP2B6 (gene 1555) (P20813 whole entry, looked up): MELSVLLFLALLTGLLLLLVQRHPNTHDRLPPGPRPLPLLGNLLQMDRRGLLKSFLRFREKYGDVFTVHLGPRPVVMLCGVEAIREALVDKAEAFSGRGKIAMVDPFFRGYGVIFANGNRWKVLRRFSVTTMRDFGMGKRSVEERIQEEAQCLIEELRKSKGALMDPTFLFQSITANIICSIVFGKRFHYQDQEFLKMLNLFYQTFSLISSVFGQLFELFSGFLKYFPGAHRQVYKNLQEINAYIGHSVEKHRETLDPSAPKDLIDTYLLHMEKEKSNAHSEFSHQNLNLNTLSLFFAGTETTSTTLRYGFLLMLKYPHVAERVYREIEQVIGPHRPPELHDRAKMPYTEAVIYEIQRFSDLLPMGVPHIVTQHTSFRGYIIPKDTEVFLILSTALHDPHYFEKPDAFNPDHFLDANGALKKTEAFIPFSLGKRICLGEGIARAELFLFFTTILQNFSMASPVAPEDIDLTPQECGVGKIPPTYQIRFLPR
Chain of human CYP19A1, CYP19A1 (gene 1588) (P11511 whole entry, looked up): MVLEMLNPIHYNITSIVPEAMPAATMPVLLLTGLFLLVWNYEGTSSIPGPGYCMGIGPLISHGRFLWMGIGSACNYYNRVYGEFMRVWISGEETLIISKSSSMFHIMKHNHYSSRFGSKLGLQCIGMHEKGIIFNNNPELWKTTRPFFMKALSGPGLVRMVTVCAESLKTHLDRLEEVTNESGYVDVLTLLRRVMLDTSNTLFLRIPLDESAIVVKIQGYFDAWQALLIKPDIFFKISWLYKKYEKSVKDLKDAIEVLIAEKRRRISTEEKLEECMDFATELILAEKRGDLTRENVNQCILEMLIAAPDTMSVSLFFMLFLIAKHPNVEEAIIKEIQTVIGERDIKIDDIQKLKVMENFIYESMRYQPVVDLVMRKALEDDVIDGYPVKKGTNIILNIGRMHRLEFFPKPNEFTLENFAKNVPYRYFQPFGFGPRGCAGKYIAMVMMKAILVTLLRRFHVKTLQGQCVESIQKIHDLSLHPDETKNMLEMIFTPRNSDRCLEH
Chain of human CYP1A2, CYP1A2 (gene 1544) (P05177 whole entry, looked up): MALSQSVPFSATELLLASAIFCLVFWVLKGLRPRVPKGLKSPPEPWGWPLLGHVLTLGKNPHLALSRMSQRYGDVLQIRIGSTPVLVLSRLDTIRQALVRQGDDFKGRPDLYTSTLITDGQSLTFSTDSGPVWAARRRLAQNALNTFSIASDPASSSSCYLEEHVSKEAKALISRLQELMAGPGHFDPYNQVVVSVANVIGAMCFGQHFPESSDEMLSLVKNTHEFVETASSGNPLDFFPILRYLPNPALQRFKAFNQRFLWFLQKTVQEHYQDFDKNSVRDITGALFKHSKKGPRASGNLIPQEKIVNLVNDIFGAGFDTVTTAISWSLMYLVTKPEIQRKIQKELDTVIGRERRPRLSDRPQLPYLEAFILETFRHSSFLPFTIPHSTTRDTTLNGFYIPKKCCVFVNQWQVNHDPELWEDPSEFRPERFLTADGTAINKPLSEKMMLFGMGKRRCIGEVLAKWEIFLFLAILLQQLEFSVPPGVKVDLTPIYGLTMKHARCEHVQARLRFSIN

With `O=P(OC(CCl)CCl)(OC(CCl)CCl)OC(CCl)CCl`, the outcome in test [1] is “inactive”; in test [2], “inactive”; in [3], “inactive”; in test [4] it was “inactive”; in test [5], “inactive”; with CD69, CD69 (gene 969), “inactive”. Further, the outcome in test [8], in test [9], in test [11] and in test [12] was inactive. Besides, the AC50 with CD38, CD38 (gene 952) was 30 µM (active); with CD40, CD40 (gene 958), 20 µM (active); in test [6], 23.4 µM (active); in test [7] it was 20 µM (active); in test [10] it was 20 µM (active); in test [13] it was 6.54 µM (active).

For `CCOc1cccc(-n2cc(C(=O)N3CCN(c4cc(C(=O)O)c5ccccc5c4)CC3)nc2-c2ccc(C)cc2)c1`, the AC50 in test [1] was 29.4 µM (active); in [2], 23.2 µM (active); in [3], 19.2 µM (active); in test [4], 20.9 µM (active); in [5], 14.2 µM (active); with CD38, CD38 (gene 952) it was 28.2 µM (active). In addition, the AC50 was 13.6 µM (active) with CD40, CD40 (gene 958); 21.7 µM (active) in the test with CD69, CD69 (gene 969); 28.3 µM (active) in test [6]; 19.2 µM (active) in test [7]; 35.4 µM (active) in test [8]; 26.9 µM (active) in [9]. Besides, the results for the AC50 in test [10] and in test [11] were 11.4 µM (active) and 14.1 µM (active), respectively.

For the compound `Nc1nc2ncc(CNc3ccc(C(=O)N[C@@H](CCC(=O)O)C(=O)O)cc3)nc2c(=O)[nH]1`, the outcome in [1] is “inactive”; in test [2], “inactive”; in [3], “inactive”; in test [4], “inactive”; in [5] it was “inactive”; in the test with CD38, CD38 (gene 952), “inactive”. In addition, the outcome with CD40, CD40 (gene 958) is “inactive”; with CD69, CD69 (gene 969), “inactive”; in [6], “inactive”; in test [7] it was “inactive”; in test [8], “inactive”; in [9], “inactive”. Besides, the result in test [10], in [11] and in [12] was inactive.

`CCCCC(CC)COC(=O)CCCCCCCCC(=O)OCC(CC)CCCC` (configuration not stated): the outcome is “inactive” in test [1]; “inactive” in test [2]; “inactive” in test [3]; “inactive” in test [4]; “inactive” in test [5]; “inactive” with CD38, CD38 (gene 952). In addition, the outcome with CD40, CD40 (gene 958) was “inactive”; with CD69, CD69 (gene 969) it was “inactive”; in test [6], “inactive”; in test [7], “inactive”; in [8], “inactive”; in test [9], “inactive”. Moreover, the outcome in [10] and in test [11] was inactive.

On to `CCCCCCc1ccc(O)cc1O`, for which the AC50 was 1.38 µM (active) in test [1]; 32.6 µM (active) in [4]; 32 µM (active) in [5]; 33 µM (active) in the test with CD38, CD38 (gene 952); 30.6 µM (active) in the test with CD40, CD40 (gene 958); 27.6 µM (active) in test [6]. The AC50 was 33.6 µM (active) in test [7]; 36.8 µM (active) in test [8]; 33.1 µM (active) in test [9]; 24.4 µM (active) in [10]; 31 µM (active) in test [14]; 4.09 µM (active) in test [15]. The AC50 in test [13] is 4.64 µM (active). Further, the result in test [3] and in [16] was inactive.

Turning to `O=C(CCCCCCCCc1cccnc1)N1CCC(C=C(c2ccccc2)c2ccccc2)CC1`, the outcome in test [1] was inactive. Also, the AC50 in test [2] is 11.4 µM (active); in [3], 14.6 µM (active); in [5] it was 15 µM (active); in the test with CD38, CD38 (gene 952), 8.97 µM (active); in the test with CD40, CD40 (gene 958), 8.35 µM (active); with CD69, CD69 (gene 969), 8.49 µM (active). The AC50 is 7.42 µM (active) in test [6]; 7.71 µM (active) in test [7]; 8.63 µM (active) in [8]; 10.3 µM (active) in test [9]; 6.46 µM (active) in test [10]; 12.7 µM (active) in [11].
